The record followed here is the supplement of paper PMC6555819.

In the assay the test system is RARg homodimer (NR concentration 270 nM). The assay is described as follows: PBM binding z-score (relative to random genomic background probes); higher = stronger binding; sequences stand for … in GC…GCGATTGACAGCGTAGAATGAAGG
Summed up:
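Custom Agilent 4×180K protein-binding microarrays carried double-stranded probes, each with a 34-nt variable region. These regions held direct-repeat seeds, single-nucleotide variants, half-site ablations and random human genomic background sequences. Ligand-free nuclear receptor dimers were incubated on the arrays for 1 h, antibodies against each partner (one per run) detected binding, and scanned fluorescence was regression-normalized. Binding z-scores take the random background probes as reference.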
CCTGCTAGGTCATGGGCAGCTAATCTACAGTATG yielded a PBM binding z-score of 4.39.
As for GCGACTGGGGCATCAGCAGGTTACCAGAACTTAA, the PBM binding z-score was found to be 0.328.
In turn, TTACCAAGGTGAGGGTCGTTGATCCCTCTGTAGA gave a PBM binding z-score of 0.443.
ATATGTAGGTTATCGGGTCATTGAGTTTGCGCAT gave a PBM binding z-score of 2.61.
In the case of ATCTGTAGGTAAAGTTCAGTGAAAGATCGATAGA it was 2.25; in that of TCTCGGAGGACACGAAGGTCACAGCTTTCCAGAG, 4.93; in that of CCTACTCGGCCAAGGTCATTGATCAGTCAAAGCA, 3.71.
The figure for CCTACTGGGCCATCAAGTCATTGATATCAACGTT is 0.368.
The figure for ACTAGCAGGCCAATGGTCACTCAAGATTAGTCCG is 0.545; for AGTCACAGTTCAGGACGAGGTAACGTAAAGCACG it is 1.95.
With TCATATAGGTAAATCCTAGGTGAAAGTCCGATCT, the PBM binding z-score came to 0.396.
The sequence TCTTGTAGATCCATAGAGGTTAAGAAAGTGCGCT gave a PBM binding z-score of 0.378.
With CGTTCAAGGTCAGAGAGGTCAGTGAATGCCGAGT, the PBM binding z-score worked out at 7.17.
In the case of TGACCAAGGTGAAAGGTCGTTGATGCACGCCTTG it was 2.09; in that of CGTCCAAGGTTAGAGAGGTCAGTGAATGCCGAGT, 4.13; in that of ACTAGTTGGTCAGCTGACGTCACACACAATTCGG, 0.913.
The figure for GCTGCTAGGTCAACTGTTGGTCAGCTAAAGCTCG is 5.32.
TCTAGTTGGTCCCGGAGGTCACACACGACGGGTA showed a PBM binding z-score of 3.7.
Turning to ACGAGCAGGCCAAGGGTCACTCAAGATTAGTCCG, the PBM binding z-score was determined as 4.
Turning to GCTGCTAGGTCACCTGATGGTCAGCTAAAGCTCG, the PBM binding z-score was 5.27.
In the case of GATACAGGGTAAAGGCCAGAGTACGCGTATTGAT, the PBM binding z-score turned out to be 0.93.
The figure for ATATGTAGGTTAAGGGTCATTTAGGTTGGTTCGC is 3.29.
